Screening data from PubChem BioAssay.
FBW7 act: human FBW7 E3 ligase activation, primary screen. Q969H0. AlphaScreen FBW7–phospho-cyclin E peptide binding, activator screen. normalized activity (activation), % at 26.1 µM. 650,000 tested, 0.13% active; in the data active means normalized activity above about 1.9%;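 further: purified mutant Fbw7 with reduced substrate affinity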
MITF inh: human MITF inhibition, primary screen. O75030. AlphaScreen MITF homodimerization, bead proximity signal. inhibition, % at 2.6 µM. 650,000 tested, 0.91% active. AID 1259374; in the data active means inhibition above about 50%;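 further: 0% = vehicle wells with protein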
GPR151 activ: activators of human GPR151 | 650,000 tested, 1% active | PathHunter beta-arrestin GPR151 cells, luminescence | Q8TDV0 | AID 1508602 | activation, % at 11.2 µM; in the data active means activation above about 4.9%;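 further: 0% = median of compound wells and 100% = cells with positive control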
Target sequence (Q8TDV0 whole entry, looked up): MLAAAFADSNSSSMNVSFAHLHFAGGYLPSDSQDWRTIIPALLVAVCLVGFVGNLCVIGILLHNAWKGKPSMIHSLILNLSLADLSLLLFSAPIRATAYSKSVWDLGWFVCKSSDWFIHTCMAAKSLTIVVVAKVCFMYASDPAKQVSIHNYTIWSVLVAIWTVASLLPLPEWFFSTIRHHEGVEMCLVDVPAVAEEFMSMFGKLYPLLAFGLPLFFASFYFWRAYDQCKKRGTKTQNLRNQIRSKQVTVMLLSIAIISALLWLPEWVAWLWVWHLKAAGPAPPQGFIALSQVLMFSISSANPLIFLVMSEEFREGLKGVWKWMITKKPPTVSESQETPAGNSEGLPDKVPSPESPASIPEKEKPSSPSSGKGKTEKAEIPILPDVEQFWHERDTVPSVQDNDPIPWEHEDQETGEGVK
TEAD-YAP block: TEAD-YAP interaction inhibition | HEK-TIYL cells, TEAD-Gal4/YAP UAS-luciferase luminescence | inhibition, % at 9.12 µM | 640,000 tested, 1.4% active | AID 1259422; in the data active means inhibition above about 32%;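 further: 0% = median of test compound wells and 100% = reference inhibitor wells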
GPR151 conf act: confirmation of human GPR151 activators; shares compounds with GPR151 activ; GPR151 PathHunter beta-arrestin cells, luminescence, 90 min; % of EA-reagent control over plate median; activation, % at 11.2 µM; 6,700 tested, under 10 active; AID 1508609;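 active means mean percent activation across replicates above the confirmation screen cutoff of 4.91%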
GPR119 ag: GPR119 activation, counter-screen for GPR151 activators. GPR119 PathHunter beta-arrestin cells, luminescence, 90 min; 0 = compound-well median, 100 = enzyme-acceptor control. AID 1508611. activation, % at 11.2 µM. 6,700 tested, 0.3% active. shares compounds with GPR151 activ;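 active means mean percent activation in the counterscreen above 29.09%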;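 further: counterscreen on off-target GPR119 to flag nonselective hits from the GPR151 activator screen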
An asterisk follows results filed as active; . = not tested or not shown. Rows were chosen to be rich in hits. Some 3.5% of all compounds tested hit in one or more screens of this group.

SMILES | FBW7 act | MITF inh | GPR151 activ | TEAD-YAP block | GPR151 conf act | GPR119 ag
CCn1c(C)cc(/C=C/c2oc3ccccc3[n+]2CC)c1C | 0 | 19 | -2 | -6 | . | .
O=c1c(Nc2ccc(Cl)cc2)c(-c2ccccc2)c1=O | 0 | 9 | 0 | -2 | . | .
CCC(Sc1nc2ccccc2c(=O)n1CC1CCC(C(=O)NCC2CCCO2)CC1)C(=O)NCc1ccco1 (centres undefined) | 0 | -1 | 1 | 6 | . | .
O=C(NCC1Cc2cccc(-c3ccncc3)c2O1)c1cccc(Cn2cccn2)c1 (centres undefined) | 0 | -3 | 9.0* | 2 | 0 | 8
CCC(=O)Nc1nnc(SCC(=O)Nc2nccs2)s1 | 0 | -1 | 2 | -6 | . | .
O=C1C(NC2CCCCC2)=C(N2CCCCC2)C(=O)c2ccccc21 | 1 | 16 | -1 | 1 | . | .
CCOc1ccc(CCNC(=O)Cn2ncc3c4ccccc4n(C)c3c2=O)cc1OCC | 0 | 5 | 0 | -7 | . | .
COC(=O)c1ccc(N(C)c2nc(C)cc(C)n2)cc1 | 0 | 4 | 1 | -1 | . | .
CC(C)n1cnc2c(NCc3cccc(C(F)(F)F)c3)nc(Nc3ccncc3)nc21 | 0 | 20 | 5.9* | 2 | 0 | 3
C#CCOc1ccc(/C=C2/C(=O)ON=C2C)cc1OC | 0 | 20 | -2 | 0 | . | .
COC(=O)CCC(=O)OC1(C)C(=O)C=C2C=C(C3CC3)OC=C2C1=O (centres undefined) | 0 | 17 | 5.8* | . | 0 | 9
O=S(=O)(NCC1CCCO1)c1ccc(-c2ccc(Cl)cc2)cc1 (centres undefined) | 0 | 19 | 7.4* | -1 | 1 | -1
C#C[C@]1(OC(C)=O)CC[C@H]2[C@@H]3CCC4=CC(=O)CC[C@@H]4[C@H]3CCC21C (some centres undefined) | 0 | -1 | 9.3* | . | -1 | -4
Cc1ccc(OC(=O)c2ccc(N3C(=O)c4cccc([N+](=O)[O-])c4C3=O)cc2)cc1C | 0 | -9 | 5.9* | 4 | 0 | 11
COc1ccccc1CC(=O)NCC1COc2ccccc2O1 (centres undefined) | 0 | 13 | 5.7* | -2 | 0 | 11
COCCC(=O)N1CCc2nnc(C(NC(=O)c3ccccn3)C(C)C)n2CC1 (centres undefined) | 0 | -1 | 3 | -3 | . | .
c1ccc(Cn2cc(-c3ncoc3-c3ccnc(Nc4ccc(N5CCOCC5)cc4)c3)cn2)cc1 | 0 | 13 | 6.0* | 45* | 0 | -3
O=C(O)CN(Cc1ccc(Cl)cc1)S(=O)(=O)c1ccc(Cl)cc1 | 0 | -8 | 5.1* | 3 | 0 | -6
CC1CCN(C(=O)Nc2ccc(F)cc2)CC1 | 0 | -5 | 7.2* | -19 | 0 | -4
O=C(Nc1ccc(S(=O)(=O)N2CCCc3ccccc32)cc1)c1ccccc1 | 0 | 10 | 1 | 11 | . | .
CN(C)c1ncnc2c1C(c1ccc([N+](=O)[O-])cc1)c1c(ncnc1N(C)C)O2 | 0 | 8 | 6.2* | -7 | 0 | -6
COc1ccc(-n2c(CSc3ncccn3)nnc2SCC(N)=O)cc1 | 0 | 0 | 0 | -9 | . | .
CCOC(=O)c1cccc2c3c([nH]c12)C(C(=O)OCC)CCC3 (centres undefined) | 0 | -9 | 5.0* | -4 | 0 | -6
COc1cccc(NC(=O)CCCCCN2C(=O)c3ccccc3C2=O)c1 | 0 | 2 | 0 | 10 | . | .
CN1CCN(CC(O)COc2cccc3ccccc23)CC1 (centres undefined) | 0 | 9 | -1 | 10 | . | .
SMILES | FBW7 act | MITF inh | GPR151 activ | TEAD-YAP block | GPR151 conf act | GPR119 ag
O=C(NCc1cccc(C(F)(F)F)c1)c1ccnc(-c2ccccc2)c1 | 1 | 6 | -1 | 1 | . | .
CCOC(=O)c1c(N2C(=O)C3C4C=CC(C4)C3C2=O)sc2c1CCC(C)C2 (centres undefined) | 0 | -2 | 7.3* | 12 | 0 | -3
CCOc1ccc(N2C(=O)C3C4C=CC(CC4)C3C2=O)cc1 (centres undefined) | 0 | 16 | 0 | 4 | . | .
CCOC(=O)c1ccc(NC(=O)CSc2nc3c(c(=O)n2CC)SC(C)C3)cc1 (centres undefined) | 0 | 2 | 5.1* | 20 | 1 | 10
COc1ccc(C2CC(=O)C3=C(C2)NC(C)=C(C(=O)OC2CCCC2)C3c2ccccc2C)cc1OC (centres undefined) | 0 | 10 | 5.3* | 17 | -1 | 9
Cc1ccc(C2Nc3ccccc3C(=O)N2c2ccc(Br)cc2)cc1 (centres undefined) | 0 | 8 | 1 | -68 | . | .
Nc1ccc(-c2ccc(N)cc2C(F)(F)F)c(C(F)(F)F)c1 | 0 | 0 | 5.6* | 3 | 0 | -10
COc1cccc(OCCn2cncn2)c1 | 1 | 11 | -1 | 4 | . | .
COc1ccc(Cl)cc1NC(=O)CN1C(=O)C2C3C=CC(C3)C2C1=O (centres undefined) | 0 | 15 | 0 | 8 | . | .
O=C(CSc1nc2ccccc2c(=O)n1CCCN1CCCCC1)NCCc1ccccc1 | 0 | 1 | 0 | 2 | . | .
Brc1ccc(Nc2nc(-c3ccccn3)cs2)cc1 | 0 | 21 | 1 | -28 | . | .
CCOC(=O)c1ccc(NC(=O)CN2C(=O)C3C4C=CC(C4)C3C2=O)cc1 (centres undefined) | 0 | 25 | -2 | -8 | . | .
c1ccc(CN2CCC(N3CCN(C4CCCCC4)CC3)CC2)cc1 | 0 | 30 | 1 | 5 | . | .
O=C1C2CC=CCC2C(=O)N1c1cccc(Cl)c1 (centres undefined) | 0 | -6 | 0 | -7 | . | .
Cc1cc(C)n(-c2cccc(C(=O)N[C@H](Cn3nc(C4CC4)ccc3=O)C(C)C)c2)n1 | 0 | 4 | -1 | 7 | . | .
Cc1ccc(-c2cccc3cnc(NC4CCN(C(=O)N5CCCC5)C4)nc23)cn1 (centres undefined) | 0 | 9 | -1 | 25 | . | .
CC(=O)Nc1ncc2c(n1)CC(C)(C)CC2=O | 0 | 9 | 1 | -1 | . | .
CCOCCCNc1c(-c2ccccc2)nc2cnccn12 | 0 | 9 | 5.6* | 6 | 0 | 5
C=CCN(CC=C)C(=O)C(C)N1C(=O)c2ccccc2C1=O (centres undefined) | 0 | 11 | 0 | -4 | . | .
O=C(c1ccccc1NS(=O)(=O)c1ccc(Br)s1)N1CCCC1 | 0 | 15 | 5.0* | 2 | -1 | -7
O=C(Nc1nc2ccccc2[nH]1)c1ccc([N+](=O)[O-])cc1Cl | 0 | 3 | -6 | 18 | . | .
O=C(Oc1ccc(OC(=O)c2ccncc2)cc1)c1ccncc1 | 0 | 9 | 10* | -8 | -1 | -15
